Results published in the supplement of paper PMC12632987.
Whole data set: some 4,500 sequences, median “median log2 fold change of GCK-ALFA target abundance (FLAG IP / Myc IP barcode read proportion)” near 0.078, cut for the lowest 2% near -0.6. This excerpt belongs to a sample that is enriched for the lowest values.

B1: GBRAP_53_6398 (protein)
chain: AAAAIAAGLAELEALIAEVEADPTLDAADVAARAGALLKALAAAGAPEAELTALARRLAAAVAARGLGVEVSTALAATAAAAGREAVAAVFTEAAVEDLE
B2: GBRAP_128_3157 (protein)
chain: STEEVREETRRLLEEIRESDEEEAREIARELFALILTLSDEEAEAAVEVILELLPELSKEKLEILADVAREMRPEADPFKAELLAEVEVEALNEALELEE
B3: GBRAP_45_5811 (protein)
chain: SEELKETREKLEELLKKAKELAEKLKEEDPEKFTPLLELLEEAEKLLKEEPESLEAWERIEELLEEALKLALDSKKASAELLETLLEAANLALEAKELLE
B4: GBRAP_52_5842 (protein)
chain: MEEEARRLAEELVALAEAGREEELDALIEEIVETLSEEEVMLVLEELARLAAEADPETAEVIFDVADRLADAALAAGFDEMEMSLGLALVGAAVYKALQR
B5: GBRAP_184_5031 (protein)
chain: SVIERTIKADNLEELEAKLEKLKEEVKGSKADLIVTLDIKNPTEEMIKTALKRLGEMKKNGDVSSVTVGFARLLSEELIDVALKTADEEGVKVVLPISEE
B6: GBRAP_52_6157 (protein)
chain: MEARAEAYANALIAAVKAGDEAAIRALMEEIAATLSEEEIELMMAIVAEKVAGLTPEEQERAVEAALELEDILIAAGHDENIASYNTARVAGAAYDALQA
B7: GBRAP_52_6039 (protein)
chain: MEEEMRRKAEEIVELVKAGRRAEAEARIRELVATWSEEELELLGEELARLAREAEPEDLDAVMEAALMLADALEAAGYDPAFADDLLARVAAAAVENLQR
B8: GBRAP_14_3840 (protein)
chain: REEVRRLLLEAVERAVEEVRKFAPEEARERVEALREVLRRAVDEGLETGDLEEAERRLVEVAEAAVRELFADLPPEERGALVAVAVDELVEGFEELEERL
B9: GBRAP_80_6763 (protein)
chain: MMEELEEALEELSELLPELAEELRATVEALLELGVPVEDLLRLLKALVELAKLDKEKAEAILREFIAEVNEAIARGDLEEARALVIDAESDALLEVEELE
B10: GBRAP_125_3054 (protein)
chain: NLEEAIEALAELGKILGLSEEEVEELRKLAEKYGVKGTLYALLLAEGEEELAELVAKLTEEEVIEVLKRLLEYIKSHPNITKEEALEKLKELAEEALAKK
B11: GBRAP_117_2592 (protein)
chain: SATREAARAKIRATVAEVEALFKELAGLSPEEQAEALAAMRERVKAVLREVIEELGEEEAEELLDEALLDTDAETYFFLESVREDTLEELEEEEEEEERE
B12: GBRAP_52_6014 (protein)
chain: MRERLRAFVDEVLALVRAGKEEEARALIEELVASLNEEEIELLIDVLAERAAAARPEDQEAVWRLAEMLAEALEEAGVDEALADDLLARVAAALYAAEQA
B13: GBRAP_83_6975 (protein)
chain: AEEIVVAAPADRVEEAVEIAIDLAKEEGKKVTLEILTTPEQRERVLEAVERLLKEVPNIEIVVVLRGATKEEAEELEKELKEIAKELGVNADIEVLIEEP
B14: GBRAP_26_5451 (protein)
chain: MEELLERFRERLERAADELLDPETAALLKVAVDDIIALAELELEEANGDLEKELEIVEEMLEDLEEELEDLEVPEEVREKLLEIAREEAEEIKKALKEER
B15: GBRAP_26_5452 (protein)
chain: MEEKLEALRDRLVELADELLDPETAALLKVEVDNIVALAELELEEANGDLEKELAVVEEMLEDLEEALDDLEVPEEVKEKLLEAAREAAEEIKEYLKKKS
B16: GBRAP_52_5986 (protein)
chain: MKEEAKKIAEELVKLMLEGKEEEAEKLMKEIAENKSQEFILMVMEELAKMAKTATPEEVDAIVDTALMLGDIALEAGFDEAEIDDAEARVAAAAVENLKK
B17: GBRAP_64_6489 (protein)
chain: MEEIEESLEELLKLVEELLEAVKDLSEELQKKVEEVKRLVEEAKTASLEERLDLTVEAAKLLNEILKNPELTEEQKELAGLALDKASELAWLLFEAEEEE
B18: GBRAP_11_2748 (protein)
chain: KKEKLKEIAKAAEELAALLDKLIAEGVDNAELQAAAEKALKELAELVEKYGDESLKKLVAIIQEEFAQAKADPATAEAHWRNALAAARVLAGQVLLEIEE
B19: GBRAP_160_4544 (protein)
chain: KEKVEEAIKDIDERAAFVKSLVGKVSTEELINFFDVEVGSFIMELEELGLLTDELGEEIDKIADETKATLKANPNASDEEKKALIDEAAEKIKEAILKHS

biological target: GABARAP, O95166; assay: median log2 fold change of GCK-ALFA target abundance (FLAG IP / Myc IP barcode read proportion) (log2 ratio); each designed protein is fused to an ALFA-tag nanobody in HEK293 cells to bring the named protein to FLAG-tagged glucokinase (GCK); Myc marks an untargeted standard; higher = target protein stabilised (more abundant); conditions: target protein: 3xFLAG-MCP-GCK-ALFA reporter; HEK293 landing pad (RPLP)
Sequence (O95166 whole entry, the tested form may be a part): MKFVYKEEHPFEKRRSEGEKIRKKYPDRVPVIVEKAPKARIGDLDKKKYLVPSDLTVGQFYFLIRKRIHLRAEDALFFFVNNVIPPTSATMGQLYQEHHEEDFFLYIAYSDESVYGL
Outline: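 The readout is target abundance, the per-binder median log2 ratio of FLAG to Myc barcode read proportions. It came from HEK293 landing-pad cells carrying a recombined ALFA-nanobody-fused binder library, induced with 2 μg mL^−1 doxycycline and transfected with a plasmid for a FLAG-tagged target and a Myc-tagged standard. After 48 h, lysates were immunoprecipitated with anti-FLAG and anti-Myc, and circular RNA barcodes were reverse transcribed, amplified and sequenced. Each barcode needed a proportion of at least 10^−7 in both replicates and each binder at least 3 barcodes per replicate, a pseudocount of 10^−6 was added, and the replicates were pooled.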

Row | Binder | median log2 fold change
1 | B1 | 0.254
2 | B2 | 0.00897
3 | B3 | 0.129
4 | B4 | -0.837
5 | B5 | 0.0419
6 | B6 | -0.262
7 | B7 | -0.911
8 | B8 | 0.0661
9 | B9 | 0.0537
10 | B10 | -1.42
11 | B11 | 0.191
12 | B12 | -0.157
13 | B13 | 0.0242
14 | B14 | -1.2
15 | B15 | -0.454
16 | B16 | -0.152
17 | B17 | 0.0238
18 | B18 | 0.194
19 | B19 | 0.0163
